# Experimental data taken from PubChem BioAssay (Tox21).
# A number with no mark means an inactive call. Calls of active or inactive are those of the source. Calls come from the whole dose curve; as a rule, active = well fitted curve in the direction sought with a large enough effect in the repeat runs; inconclusive = weak or mixed curves; inactive = flat fitted curve, though single readings scatter.
# Experiment: qHTS assay to test for compound auto fluorescence at 535 nm (green) in HEK293 cells (AID 720680)
# Details: green autofluorescence 485/535 nm; series mostly up to 91.3 µM; fluorescence, % of fluorescein: at the top concentration
# Text: U.S. Tox21 Program National Center for Advancing Translational Sciences [NCATS] NIH Chemical Genomics Center [NCGC] U.S. Environmental Protection Agency [EPA] National Institutes of Environmental Health Sciences [NIEHS] National Toxicology Program [NTP] U.S. Food and Drug Administration [FDA] Tox21 Assay Overview: Compound auto fluorescence often interferes with screening of the compound library against various biological targets and signaling pathways. Some of these compounds may have fluorophoric properties. Such properties may interfere with the assay outputs resulting in false positives and/or negatives. To decrease such complications and ensure the compound activities are relevant in terms of biological response, the Tox21 10K compound library was screened for auto fluorescence. From the fluorophores used as reporter signals in our screening assays, the auto fluorescence equivalencies of compounds against three fluorophores have been evaluated: Triamterene, Fluorescein and Rose Bengal sodium for blue, green and red fluorescence, respectively. The fluorescence intensities were measured using Excitation/Emission wavelengths at 405/460nm, 485/535nm and 540/590nm for blue, green and red labels, respectively. This assay includes the green fluorescence data.
# Tox21 Assay Protocol Summary: 2,000 HEK293 cells in 5 uL of culture medium containing 10% dialyzed FBS per well were dispensed into black wall/clear bottom 1536-well plates using a Multidrop Combi Dispenser (Thermo Scientific). The assay plates were incubated for 4-5 hr at 37C to allow cell attachment to the well bottom, followed by the transfer of 23 nL compound or DMSO vehicle by a pintool work station (Kalypsys, San Diego, CA). After the assay plates were incubated overnight at 37C and 5% CO2, fluorescence intensities in the assay plates were measured by an Envision (PerkinElmer, Shelton, CT) plate reader using three labels for measuring blue, green and red fluorescence at […] 460, 535 and 590nm respectively.
# % is set by controls: 0 for no effect and ±100 for the full control effect.
Compound,"fluorescence, % of fluorescein",outcome
CC1=C(C/C=C(\C)CCC[C@H](C)CCC[C@H](C)CCCC(C)C)C(=O)c2ccccc2C1=O,-0.0053% [at 46 µM],–
C[N+]1(CC2COC(c3ccccc3)(c3ccccc3)O2)CCCCC1 (stereo not given),-0.0207% [at 46 µM],–
C=COC(=O)C(C)(CC)CCC(C)C (stereo not given),0.0116%,–
CC(C)(C)OC(=O)c1cccc(N)c1,-0.0025% [at 95.7 µM],–
CN(C)CCCN(C)CCCN(C)C,-0.0606%,–
O=C(O)CCSCCC(=O)O,-0.0174%,–
CN1CCN(c2cc3c(nn2)Oc2ccccc2N3C)CC1,-0.004% [at 46 µM],–
CC(C(=O)O)c1cccc(Oc2ccccc2)c1 (stereo not given),0.0474% [at 18.6 µM],–
O=S(=O)(O)c1cc(O)c(O)c(S(=O)(=O)O)c1,0.0237%,–
CC1(C)OC[C@@H](COC(=O)CCc2ccc(OC[C@@H](O)CNCCNC(=O)N3CCOCC3)cc2)O1,–,inactive
CC1=CC(=O)[C@H]2C[C@@H]1C2(C)C,0.0493%,–
CCCCCCCCCCCCCCC(=O)O,0.14%,–
O=C1CCCCCCCCCCCCCCO1,0.119%,–
CCOC(=O)COc1cc(-n2ncc(C(F)(F)F)c(C)c2=O)c(F)cc1Cl,0.039%,–
CCOC(=O)c1ccccc1,0.0116%,–
CCCc1nn(C)c2c(=O)[nH]c(-c3cc(S(=O)(=O)N4CCN(C)CC4)ccc3OCC)nc12,0.041% [at 46 µM],–
CC(=O)N[C@H]1[C@H]([C@H](O)[C@H](O)CO)OC(C(=O)O)=C[C@@H]1N=C(N)N,0.0427% [at 46 µM],–
CC(C)NNC(=O)c1ccncc1,0.0251% [at 46 µM],–
O=C1NC(=O)C2CC=CCC12 (stereo not given),-0.0116%,–
CN1CC(=O)N/C1=N/C(=O)Nc1cccc(Cl)c1,–,inactive

Compound,"fluorescence, % of fluorescein",outcome
C[N+](C)(C)CCCCCCCCCC[N+](C)(C)C,-0.0196% [at 46 µM],–
CCCCCC(C)N (stereo not given),0.0793% [at 46 µM],–
COc1ccnc(CS(=O)c2nc3cc(OC(F)F)ccc3[nH]2)c1OC (stereo not given),–,inactive
CC[N+](C)(CC)CCOC(=O)C1c2ccccc2Oc2ccccc21,-0.14% [at 46 µM],–
O=Cc1cccc(Br)c1,-0.0658% [at 95.7 µM],–
CCCOC(=O)CC,0.0699%,–
Nc1c2c(nc3c1CCC3)CCCC2,-0.0154% [at 46 µM],–
C[C@H]1[C@H](NC(=O)/C(=N/OC(C)(C)C(=O)O)c2csc(N)n2)C(=O)N1S(=O)(=O)O (stereo in doubt),0.0034% [at 18.6 µM],–
c1ccc(CCc2ccccc2)cc1,0.145%,–
NCCCC(N)(C(=O)O)C(F)F (stereo not given),0.0761% [at 46 µM],–
CC(C)(C)C(=O)c1ccccc1,-0.0527%,–
CN1C(C)(C)CC(O)CC1(C)C,0.0761%,–
CC(=O)OCC(=O)[C@@]1(O)[C@H](C)C[C@H]2[C@@H]3CCC4=CC(=O)C=C[C@]4(C)[C@@]3(F)[C@@H](O)C[C@@]21C,–,inactive
NC(=O)N[C@@H](CCC(=O)O)C(=O)O,0.0248% [at 46 µM],–
CC(C#N)(CCC(=O)O)N=NC(C)(C#N)CCC(=O)O (stereo not given),0.0241%,–
CC(C)[C@H]1CC[C@@H](C)CC1=O,0.0447%,–
C=C[Si](OC(C)=O)(OC(C)=O)OC(C)=O,0.0005%,–
CO[C@@]1(NC(=O)C(C(=O)O)c2ccc(O)cc2)C(=O)N2C(C(=O)O)=C(CSc3nnnn3C)CO[C@@H]21 (stereo not given in full),0.0617% [at 18.6 µM],–
CO[Si](C)(OC)c1ccccc1,-0.0937%,–
COc1cccc(OC)c1C(=O)N[C@@H]1C(=O)N2[C@@H]1SC(C)(C)[C@@H]2C(=O)O,0.0088% [at 46 µM],–
